Experimental data as given in PubChem BioAssay.
Unmarked numbers belong to inactive results. How the calls were made is not given here.

target: Pantothenate synthetase (Mycobacterium tuberculosis (strain ATCC 25618 / H37Rv)) (UniProt P9WIL5); assay: Recombinant Mtb pantothenate synthetase (PanC) inhibitors, coupled enzyme, confirmatory (AID 375); details: coupled enzyme assay; at 10 µM, hits give high values;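 further: 0% = full reaction with vehicle and 100% = no enzyme background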
Sequence (P9WIL5 whole entry, looked up): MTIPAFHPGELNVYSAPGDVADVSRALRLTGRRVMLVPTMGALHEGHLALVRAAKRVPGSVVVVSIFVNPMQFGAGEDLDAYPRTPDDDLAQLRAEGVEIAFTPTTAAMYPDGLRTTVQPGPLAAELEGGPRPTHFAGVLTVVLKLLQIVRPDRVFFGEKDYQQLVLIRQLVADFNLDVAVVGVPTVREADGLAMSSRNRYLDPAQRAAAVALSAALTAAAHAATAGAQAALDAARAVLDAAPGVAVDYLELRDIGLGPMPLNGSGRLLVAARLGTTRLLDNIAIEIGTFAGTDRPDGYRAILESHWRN

Row | Compound | inhibition [%]
1 | Cc1ccc(-c2cc(C(=O)Nc3cc(C)on3)c3ccccc3n2)c(C)c1 | 0
2 | CCOC(=O)CSc1nc2sc(C)c(C)c2c(=O)[nH]1 | 0
3 | CCOc1cccc(C(=O)N(Cc2ccco2)C2CCS(=O)(=O)C2)c1 (stereo not given) | 6
4 | CN(c1ccccc1)S(=O)(=O)c1cc(C(=O)N2CCN(c3ccccn3)CC2)ccc1Cl | 0
5 | COc1ccccc1CNC(=O)C1CCN(S(=O)(=O)N2CCCCC2)CC1 | 0
6 | Cc1ccc(Nc2nc(CSc3nnc(-c4cccs4)o3)cs2)cc1 | 0
7 | Cc1cc(C)nc(N2CCC(C(=O)Nc3ccc4c(c3)CCC4)CC2)n1 | 5
8 | CCOc1ccccc1C(=O)Nn1c(C2CCC2)nc2ccccc2c1=O | 0
9 | CC1CCN(S(=O)(=O)c2cn(CC(=O)N3CCN(C)CC3)c(=O)c3ccccc23)CC1 | 4
10 | CCCCCC(=O)N1CC2(CC)CN(C(=O)CCCCC)CC(CC)(C1)C2=O | 4
11 | CC(C)(C)C(=O)N=C1SC2CS(=O)(=O)CC2N1c1ccc2c(c1)OCO2 (stereo not given) | 0
12 | O=C(Cn1cc2c(n1)CCCCC2)N1CCc2ccccc21 | 0
13 | CCN(CC)c1ccc(/C=N/n2nnnc2N)c(O)c1 | 6
14 | CSc1ccccc1NC(=O)c1noc2c1CCC2 | 0
15 | COC(=O)CSC1=C(C#N)C(c2ccccc2)CC(=O)N1 (stereo not given) | 0
16 | CCc1ccccc1NC(=O)CN(c1cccc(OC)c1)S(C)(=O)=O | 7
17 | Cn1c(CN2CCOCC2)nc2cc(NC(=O)c3ccccc3Cl)ccc21 | 5
18 | Cc1nnc(SCCn2c(N3CCC(Cc4ccccc4)CC3)nc3c2c(=O)[nH]c(=O)n3C)s1 | 2
19 | COc1ccc2c(c1)CCc1c(C(=O)NCc3cccnc3)noc1-2 | 0
20 | CCOc1ccccc1OCC(=O)Nc1nnc(COC)s1 | 4

Row | Compound | inhibition [%]
21 | O=c1[nH]cnc2c1nc(SCc1ccccc1)n2C1OC(CO)C(O)C1O (stereo not given) | 0
22 | COc1ccc(Nc2nc(Nc3ccc(OC)cc3)nc(-n3[nH]c(=O)c(C)c3C)n2)cc1 | 0
23 | CCOC(=O)CSc1nnc2n1C(C)(C)Cc1ccccc1-2 | 3
24 | CNC(=O)CN(C#N)c1nc(N(C)C)nc(N(C)C)n1 | 0
25 | CCOC(=O)c1ccc(NC(=O)CSC2=NC(=O)C(CC)C(=O)N2)cc1 (stereo not given) | 3
26 | COC(=O)c1ccccc1NC(=O)CN1CCC(n2nnc3cc(F)ccc32)CC1 | 0
27 | CC1CCCN(S(=O)(=O)c2coc(C(N)=O)c2)C1 (stereo not given) | 0
28 | COC(=O)C1C(=O)c2c([nH]c(C(=O)OCCOC(C)C)c2C)CC1C (stereo not given) | 0
29 | Cc1cc(C(=O)CSc2nnc(-c3ccccc3)n2C)c(C)n1C | 0
30 | CCOc1cc(NC(=O)c2ccccn2)c(OCC)cc1NC(=O)CC(C)C | 11
31 | Cc1ccccc1C(=O)NC1CCN(Cc2nnnn2CCc2ccccc2)CC1 | 14
32 | CCOC(=O)CN1CC23C=CC(O2)C(C(=O)Nc2ccc(C(C)=O)cc2)C3C1=O (stereo not given) | 6
33 | CCCCCCC(C)n1[nH]c(=O)c2c(C)cc(=O)[nH]c21 (stereo not given) | 5
34 | Cn1c(=O)cc(OCC(=O)NCCCN2CCN(Cc3ccccc3)CC2)c2ccccc21 | 0
35 | O=C(O)[C@@H]1CCCN1c1ncnc2sc3c(c12)CCC3 | 6
36 | COCCn1nnnc1C(C(C)C)N(Cc1cccnc1)Cc1ccccc1Cl (stereo not given) | 2
37 | O=C(CSc1nnnn1-c1ccc2c(c1)OCO2)NCc1cccs1 | 0
38 | COC(=O)C1=C(C)Nc2ncnn2C1c1ccc(C)o1 (stereo not given) | 0
39 | O=C(NCCN1CCOCC1)NC1(C(F)(F)F)Oc2ccc(Cl)cc2O1 (stereo not given) | 0
40 | CSc1nnc2c3ccccc3n(CCc3ccccc3)c2n1 | 0
